# Out of some 1,300 compounds screened, about 150 (12%) were called active. Roughly 30% stayed inconclusive and do not appear here. This is one part of a sample in which actives are shown more often than they occur. Unmarked numbers belong to inactive results. Calls follow the shape of the dose curve; as a rule, active = well fitted cell-killing curve with a large enough effect; inconclusive = small, poorly fitted or top-dose-only effect, or effect the other way; inactive = flat fitted curve, though single readings scatter.
# Test: qHTS of small molecules that selectively kill Giardia lamblia: Hit Validation in HepG2 cytotox;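 also: compound exposure lasted overnight at 37 deg C; nearly all actives have a fitted effect of over 55% in size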;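 as to activity change, negative = cytotoxicity: viability measured as cellular ATP by ATPLite luminescence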
# Conditions: cell viability; Potency: HepG2 cytotoxicity; series mostly up to 38.3 µM; activity change, negative = cytotoxicity: at the top concentration
# Method in brief: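 Counterscreen cytotoxicity: ATPLite luminescence (15 min, room temperature) measured in HepG2 cells exposed overnight at 37 deg C to pin-transferred compound (23 nL) after overnight pre-incubation.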
# % is scaled to controls: 0 for no effect and ±100 for the full control effect; potency is read from the fitted curve at half-maximal effect.
SMILES,"activity change, negative = cytotoxicity",Potency
COC(=O)c1cc(NC(=O)c2cc(C(C)(C)C)nn2Cc2ccc(F)cc2)ccc1N1CCOCC1,0.619%,–
CC(=O)OCON[N+]([O-])=NC(C)C,3.82%,–
CN(C)c1ccc(/C=C(/NC(=O)c2ccccc2)C(=O)N/N=C/c2ccc([N+](=O)[O-])c(O)c2)cc1,9.79%,–
COc1ccc(C(=O)Nc2ccc3[nH]ccc3c2)cc1,–,2.33 µM (active)
Cc1cnc([N+](=O)[O-])n1CCOC(=O)NC(=O)c1cccc(F)c1,9.9%,–
CC(OC(=O)c1ccc([N+](=O)[O-])s1)C(=O)NC1CCCCC1C (centres undefined),-1.99%,–
CS(=O)(=O)N1CCN(c2ccc([N+](=O)[O-])c3cccnc23)CC1,12.2%,–
Cc1ccc(Nc2ccc([N+](=O)[O-])nc2[N+](=O)[O-])cc1,12.6%,–
O=Nc1c2ccc[nH]c-2c2ccc([N+](=O)[O-])cc12,10.8%,–
COc1ccc(-c2ncn(CCC#N)c2[N+](=O)[O-])cc1,5.4%,–
O=C(COc1cccnc1[N+](=O)[O-])Nc1cc(Cl)ccc1Cl,20%,–
O=c1c([N+](=O)[O-])cccn1Cc1ccc(F)cc1Cl,-5.01%,–
Cc1cccc(N2CCN(C(=S)Nc3ccc4nc(N5CCN(C)CC5)cc(C)c4c3)CC2)c1C,–,4.65 µM (active)
Cc1cccc(NC(=O)c2ccc([N+](=O)[O-])s2)c1C,0.683%,–
Cc1ccccc1C(=O)N1CCN(c2ccc(NC(=O)c3ccc([N+](=O)[O-])o3)cc2)CC1,–,3.29 µM (active)
Nc1c(Cl)cc(C2=NCCn3c2c2ccccc2[n+]3[O-])cc1Cl,0.209%,–
O=C(c1ccco1)N1CCN(c2c([N+](=O)[O-])nn(-c3ccc(Cl)cc3)[n+]2[O-])CC1,-1.34%,–
O=[n+]1c2c(n([O-])c3cc(Cl)ccc31)CCCC2,5.34%,–
O=c1[nH]cnc2ccc([N+](=O)[O-])cc12,17.7%,–
O=C(NNC(=O)c1ccc([N+](=O)[O-])o1)c1ccccc1,-15%,–
CN(C(=O)CSc1nc2ccc([N+](=O)[O-])cc2s1)C1CCS(=O)(=O)C1 (centres undefined),-1.9%,–
Cc1ccc2nc(NC(=O)C3CCCN(S(=O)(=O)c4cnc[nH]4)C3)sc2c1 (centres undefined),13%,–
COc1cc(C2CC(=O)Oc3cc(C)c(Cl)c(C)c32)cc(OC)c1OC (centres undefined),21.9%,–
Cc1c(Br)c([N+](=O)[O-])nn1C(C)C(=O)Nc1ccc2c(c1)OCO2 (centres undefined),-1.69%,–
N#C/C(=C(/O)c1ccc([N+](=O)[O-])o1)c1nc2ccccc2[nH]1,–,3.69 µM (active)

SMILES,"activity change, negative = cytotoxicity",Potency
O=[N+]([O-])c1ccc(/C=[N+](\[O-])CCO)o1,8.7%,–
CN1C(=O)/C(=C/c2cccc(Cl)c2)Sc2ccc(C(=O)N3CCCC3)cc21,-2.18%,–
COc1cc2c(c3oc(-c4ccccc4)cc(=O)c13)C=CC(C)(C)O2,15%,–
CN1C(=O)/C(=C/c2ccc(O)c([N+](=O)[O-])c2)N(C)C1=S,8.37%,–
Cc1nonc1OCCn1c([N+](=O)[O-])cnc1C,0.594%,–
O=[N+]([O-])c1ccc(-c2ccn[nH]2)o1,-11.6%,–
CNc1nnc(-c2ccc(N(C)C)cc2)s1,–,4.14 µM (active)
COCCCn1[nH]c2c3c(ccc2c1=O)C(=O)c1ccccc1C3=O,-20.1%,–
O=C(O)C1CCN(c2ccccc2[N+](=O)[O-])CC1,11.1%,–
Cc1cccc(-n2nc([N+](=O)[O-])c(=NCc3cccnc3)n2O)c1,1.38%,–
Cc1onc(-c2ccccc2)c1C(=O)N/N=C/c1ccc([N+](=O)[O-])c(O)c1,18.6%,–
O=C(Nc1ccc2oc(-c3ccccc3F)nc2c1)c1ccc([N+](=O)[O-])o1,16.3%,–
O=C(O)C=C(Br)Br,23.8%,–
O=C(c1ccc([N+](=O)[O-])o1)N1CCOCC1,-15.8%,–
S=C(NCCc1ccccc1)N/N=C/c1cccs1,-10.3%,–
CC(C)(C)C1C/C(=C/c2ccccn2)C(=O)/C(=C/c2ccccn2)C1 (centres undefined),–,0.585 µM (active)
O=C(Cc1ccc([N+](=O)[O-])cc1)N/N=C/c1ccc([N+](=O)[O-])o1,–,5.21 µM (active)
O=C(Nc1ccc2oc(-c3ccncc3)nc2c1)c1ccc([N+](=O)[O-])o1,–,16.5 µM (active)
CCOC(=O)c1nc(C(=O)NCc2ccc(C)cc2)nc2ccccc12,18.3%,–
Cc1ccc(C(=O)Nc2ccc3c(c2)OCCO3)o1,-29%,–
C[C@@H]1CN([C@H](C)CO)C(=O)c2cc(NC(=O)Nc3ccc4c(c3)OCO4)ccc2O[C@H]1CN(C)Cc1ccncc1,8.98%,–
NC(=O)c1c(NC(=O)c2ccc([N+](=O)[O-])o2)sc2c1CCCC2,–,11.7 µM (active)
CCCCCCCC(=O)N/N=C/c1ccc([N+](=O)[O-])o1,16.1%,–
Cc1cc(N2CCN(C)CC2)nc2ccc(NC(=S)N3CCN(c4cccc(Cl)c4)CC3)cc12,-14.4%,–

# — PubChem BioAssay AID588382 (National Center for Advancing Translational Sciences (NCATS), 2011)
